Measured values as given in PubChem BioAssay.
Active and inactive are the calls of the source.

What was measured:
[1] = small molecules captured by biotinylated probe aFSTL3 – biochemical, small-molecule microarray, fluorescence 635/667, stem cell growth factor project, primary screen (AID 1064); settings: higher = more signal;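 also: measures binding of the biotinylated anti-FSTL3 antibody to printed compounds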
[2] = binders from COS7 lysate, DM2A8 probe, primary screen, torsin A project, cell lysate, small-molecule microarray, fluorescence 635/667 (AID 1065); settings: higher = more signal, COS7 lysate expressing mutant human TOR1A
[3] = small molecules captured by biotinylated probe aFGF2 – biochemical, small-molecule microarray, fluorescence 635/667, stem cell growth factor project, primary screen (AID 1067); settings: higher = more signal;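 also: measures binding of biotinylated aFGF2 protein to printed compounds on slides; z-score merges feature fluorescence and signal-to-noise across triplicate slides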
[4] = small molecules captured by biotinylated probe aFGF10 – biochemical, small-molecule microarray, fluorescence 635/667, stem cell growth factor project, primary screen (AID 1071); settings: higher = more signal;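 also: score merges 667 nm spot intensity and signal to noise from triplicate slides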
[5] = biological target: Neurogenic locus notch homolog protein 2 (Homo sapiens) (UniProt Q04721); experiment: small molecules binding Notch2 protein – biochemical, small-molecule microarray, 635 nm fluorescence, stem cell growth factors, primary screen (AID 1073); settings: higher = more signal
[6] = biological target: Pro-neuregulin-1, membrane-bound isoform (Homo sapiens) (UniProt Q02297); experiment: small molecules binding neuregulin-1 protein – biochemical, small-molecule microarray, fluorescence 635/667, psychiatric disease protein project, primary screen (AID 1075); settings: NRG1 binding, 635 nm fluorescence, higher = more signal;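 also: score combines 667 nm spot fluorescence with signal to noise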
[7] = test system: Neuregulin-1 EGF-like domain; experiment: small molecules binding NRG1 EGF domain – biochemical, small-molecule microarray, 635 nm fluorescence, primary screen (AID 1081); settings: higher = more signal;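 also: binding of the protein to compounds printed on small-molecule microarray slides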
[8] = FRG1 expression reporter modulators in myotubes – cell-based, C2C12 myotubes, firefly/Renilla luciferase, luminescence, FRG1 inhibition for FSHD, primary screen (AID 1084); settings: FRG1 promoter luciferase, higher = more signal, called active from +8 up or from −8 down
[9] = small molecules captured by biotinylated probe aFST – biochemical, small-molecule microarray, fluorescence 635/667, stem cell growth factor project, primary screen (AID 1086); settings: higher = more signal;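 also: score merges 667 nm fluorescence with signal-to-noise of each printed compound spot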
[10] = binders of probe aHhip on microarray, primary screen, stem cell growth factor project, biochemical, small-molecule microarray, fluorescence 635/667 (AID 1087); settings: higher = more signal;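 also: score merges spot fluorescence at 667nm with spot signal to noise ratio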

Chain of Neurogenic locus notch homolog protein 2 (Homo sapiens) (Q04721 whole entry, looked up, canonical isoform): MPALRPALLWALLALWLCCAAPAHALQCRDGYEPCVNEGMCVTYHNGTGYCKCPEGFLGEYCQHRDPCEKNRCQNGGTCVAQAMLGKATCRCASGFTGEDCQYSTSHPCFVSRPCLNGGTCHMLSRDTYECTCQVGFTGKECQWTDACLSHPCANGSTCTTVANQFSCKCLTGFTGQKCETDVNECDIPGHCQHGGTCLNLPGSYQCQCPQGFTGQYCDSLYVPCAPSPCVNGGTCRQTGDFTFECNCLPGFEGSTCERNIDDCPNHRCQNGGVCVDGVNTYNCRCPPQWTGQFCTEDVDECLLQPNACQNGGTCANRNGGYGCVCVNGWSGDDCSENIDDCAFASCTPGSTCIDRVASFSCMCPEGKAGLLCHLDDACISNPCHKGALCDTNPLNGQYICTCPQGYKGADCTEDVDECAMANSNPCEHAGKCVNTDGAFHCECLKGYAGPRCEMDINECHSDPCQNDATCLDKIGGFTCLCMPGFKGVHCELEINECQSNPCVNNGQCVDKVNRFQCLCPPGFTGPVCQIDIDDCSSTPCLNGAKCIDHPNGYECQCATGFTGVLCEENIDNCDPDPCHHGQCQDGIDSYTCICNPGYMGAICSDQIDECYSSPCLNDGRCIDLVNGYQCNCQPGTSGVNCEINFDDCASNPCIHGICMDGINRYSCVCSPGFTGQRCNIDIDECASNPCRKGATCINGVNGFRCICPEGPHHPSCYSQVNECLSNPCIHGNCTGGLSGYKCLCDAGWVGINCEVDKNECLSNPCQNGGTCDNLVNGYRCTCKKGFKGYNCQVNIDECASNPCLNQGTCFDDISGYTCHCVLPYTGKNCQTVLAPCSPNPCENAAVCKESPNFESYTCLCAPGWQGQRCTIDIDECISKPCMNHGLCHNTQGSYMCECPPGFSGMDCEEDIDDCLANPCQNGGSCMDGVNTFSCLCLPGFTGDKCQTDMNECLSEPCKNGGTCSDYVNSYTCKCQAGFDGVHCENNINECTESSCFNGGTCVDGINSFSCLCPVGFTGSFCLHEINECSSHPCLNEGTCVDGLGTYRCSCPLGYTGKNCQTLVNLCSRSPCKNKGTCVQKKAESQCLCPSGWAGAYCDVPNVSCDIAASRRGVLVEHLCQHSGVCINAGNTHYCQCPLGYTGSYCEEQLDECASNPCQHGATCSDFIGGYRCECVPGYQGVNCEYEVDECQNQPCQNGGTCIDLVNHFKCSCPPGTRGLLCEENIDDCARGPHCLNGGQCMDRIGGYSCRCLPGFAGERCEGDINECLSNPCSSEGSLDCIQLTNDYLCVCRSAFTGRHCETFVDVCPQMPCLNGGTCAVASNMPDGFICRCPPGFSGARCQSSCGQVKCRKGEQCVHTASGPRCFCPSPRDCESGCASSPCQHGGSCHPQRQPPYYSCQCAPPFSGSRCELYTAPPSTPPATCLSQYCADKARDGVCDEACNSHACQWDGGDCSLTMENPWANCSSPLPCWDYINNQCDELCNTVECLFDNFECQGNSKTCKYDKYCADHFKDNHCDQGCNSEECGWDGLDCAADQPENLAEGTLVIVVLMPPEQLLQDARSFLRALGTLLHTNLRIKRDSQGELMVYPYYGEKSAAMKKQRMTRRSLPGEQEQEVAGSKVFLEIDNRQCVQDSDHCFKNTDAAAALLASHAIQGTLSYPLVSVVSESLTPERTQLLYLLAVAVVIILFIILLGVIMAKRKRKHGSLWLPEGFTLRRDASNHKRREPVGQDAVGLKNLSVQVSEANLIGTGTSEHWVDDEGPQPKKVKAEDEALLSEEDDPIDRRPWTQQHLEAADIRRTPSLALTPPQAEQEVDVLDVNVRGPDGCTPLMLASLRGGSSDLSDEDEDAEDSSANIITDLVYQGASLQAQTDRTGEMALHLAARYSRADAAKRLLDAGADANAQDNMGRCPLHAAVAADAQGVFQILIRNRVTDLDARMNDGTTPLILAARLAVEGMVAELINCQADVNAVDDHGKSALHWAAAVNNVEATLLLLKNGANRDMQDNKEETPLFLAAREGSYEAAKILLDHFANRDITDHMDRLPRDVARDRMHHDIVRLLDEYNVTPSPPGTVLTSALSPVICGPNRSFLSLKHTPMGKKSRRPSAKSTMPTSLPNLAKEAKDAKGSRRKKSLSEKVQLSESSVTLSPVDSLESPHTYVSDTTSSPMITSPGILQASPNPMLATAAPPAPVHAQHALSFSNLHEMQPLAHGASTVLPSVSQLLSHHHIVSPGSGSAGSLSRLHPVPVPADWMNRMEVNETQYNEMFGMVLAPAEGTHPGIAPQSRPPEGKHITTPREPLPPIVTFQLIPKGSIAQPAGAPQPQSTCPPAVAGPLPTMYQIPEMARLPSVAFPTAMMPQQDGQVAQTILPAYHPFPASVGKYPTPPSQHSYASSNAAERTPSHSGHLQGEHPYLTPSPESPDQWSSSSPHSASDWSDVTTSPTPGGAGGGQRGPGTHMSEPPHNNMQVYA
Chain of Pro-neuregulin-1, membrane-bound isoform (Homo sapiens) (Q02297 whole entry, looked up, the tested form may be a part, canonical isoform): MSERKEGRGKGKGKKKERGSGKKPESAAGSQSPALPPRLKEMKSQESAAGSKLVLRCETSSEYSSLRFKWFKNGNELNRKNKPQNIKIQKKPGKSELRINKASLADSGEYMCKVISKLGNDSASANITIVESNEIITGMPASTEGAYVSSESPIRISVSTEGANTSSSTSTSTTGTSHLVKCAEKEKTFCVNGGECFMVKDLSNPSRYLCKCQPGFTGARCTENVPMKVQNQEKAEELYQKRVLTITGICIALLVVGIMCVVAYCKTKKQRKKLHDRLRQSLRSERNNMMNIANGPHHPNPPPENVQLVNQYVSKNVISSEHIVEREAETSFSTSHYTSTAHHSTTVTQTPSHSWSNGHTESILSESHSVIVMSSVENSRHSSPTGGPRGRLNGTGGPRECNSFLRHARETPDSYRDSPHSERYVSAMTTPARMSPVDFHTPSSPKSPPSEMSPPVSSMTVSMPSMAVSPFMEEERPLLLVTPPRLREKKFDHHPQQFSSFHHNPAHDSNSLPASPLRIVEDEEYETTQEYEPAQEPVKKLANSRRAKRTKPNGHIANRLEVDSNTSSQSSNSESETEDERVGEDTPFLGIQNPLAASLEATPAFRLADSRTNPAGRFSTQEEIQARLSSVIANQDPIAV

SMILES	composite z-score [1]	composite z-score [2]	composite z-score [3]	composite z-score [4]	composite z-score [5]	composite z-score [6]	composite z-score [7]	z-score [8]	composite z-score [9]	composite z-score [10]
NCCCCCCNC(=O)[C@H]1C[C@H]2C(=O)NCC(=O)N2[C@H]1c1cccc(OCCO)c1	-0.196	0.615	-0.0647	0.477	0.363	0.933	1.13	1.03 (inactive)	0.0417	-0.0994
CCOC(=O)C[C@H]1[C@H](OC(=O)Cc2ccc3c(c2)OCO3)[C@@H](NC(=O)C2CCCCC2)c2cc(OCCCO)ccc2N1C(=O)Cc1ccc(OC)cc1	-0.397	0.0664	-0.048	0.145	1.17	-0.054	0.86	-2.5 (inactive)	0.364	0.0515
C=CCOC(=O)[C@H]1[C@@H]2C(=O)O[C@@H](c3ccccc3)[C@@H](c3ccccc3)N2[C@@H](c2ccc(OCCOC(=O)[C@@H]3C[C@@H]4C(=O)N5CCC[C@H]5C(=O)N4[C@@H]3c3ccc(O)cc3)cc2)[C@]12C(=O)Nc1ccccc12	-0.212	0.434	-0.108	0.282	0.356	0.771	1.28	-0.105 (inactive)	0.328	-0.249
COc1c(C)cc(-c2cc3c(c(-c4ccc(Oc5ccccc5)cc4)n2)[Si](C(C)C)(C(C)C)OC3)cc1C	-0.128	-0.0685	-0.147	-0.114	0.104	-0.0614	-1.06	0.643 (inactive)	0.0723	-0.353
CC(=O)NCCCC[C@@H]1NC(=O)[C@@H]2C[C@H](C(=O)NCCCCCCNC(=O)CS)[C@H](c3ccc(O)cc3)N2C1=O	0.219	0.463	-0.0985	-0.1	-0.498	1.49	1.27	1.5 (inactive)	-0.715	-0.0645
O=C1O[C@@H](c2ccccc2)[C@@H](c2ccccc2)N2[C@@H](c3ccccc3OCCO)[C@]3(C(=O)Nc4ccc(C#CC5(O)CCCCCC5)cc43)[C@@H](C(=O)Nc3nc4ccccc4s3)[C@H]12	-0.508	0.984	-0.0113	0.895	1.22	0.678	1.11	-0.0944 (inactive)	0.806	1.22
COc1ccc(C#Cc2ccc3c(c2)[C@]2(C(=O)N3)[C@H](C(=O)NC[C@H](O)c3ccccc3)[C@H]3C(=O)O[C@H](c4ccccc4)[C@H](c4ccccc4)N3[C@@H]2c2ccc(OCCO)cc2)cc1	-0.547	0.637	-0.0005	0.6	0.975	1.07	1.19	0.943 (inactive)	0.0324	-0.32
CC(C)N1C(=O)[C@@]2(c3ccc([N+](=O)[O-])cc3)CC(=O)N(CC34CC5CC(CC(C5)C3)C4)[C@@H]2c2ccc(CO)cc21	-0.448	-1.26	-0.188	-0.373	-1.16	-0.34	-0.867	0.63 (inactive)	-0.39	-0.164
C=C(CCCC)C(=O)CC[C@H](OC(=O)c1cccnc1)c1cccc(OCCO)c1	0.17	-0.218	-0.157	0.387	-0.818	0.941	0.762	-0.594 (inactive)	0.0945	-0.236
COC(=O)C(CC#Cc1ccc2c(c1)[C@]1(C(=O)N2)[C@H](c2ccc(OCCO)cc2)N2[C@H](c3ccccc3)[C@H](c3ccccc3)OC(=O)[C@H]2[C@@H]1C(=O)NC[C@H](O)c1ccccc1)C(=O)OC	0.194	0.855	-0.0011	1.12	0.694	1.29	1.26	1.03 (inactive)	-0.0592	0.0274
O=C(NCc1ccccc1)[C@]1(CCS(=O)(=O)c2ccccc2)N=C(c2ccc(OCCCO)cc2)O[C@@H]1c1ccccc1	0.0169	0.938	0.0485	1.05	1.68	1.48	1.18	-2.35 (inactive)	1.31	-0.378
O=C1C2C=CC(C(O)c3ccc(B(O)O)cc3)N(Nc3ccccc3)C2C(=O)N1c1ccccc1 (stereo not given)	0.72	0.0762	0.0533	-0.132	0.971	1.38	-0.401	4.59 (inactive)	0.302	-0.299
Cc1ccc(S[C@]2(C(=O)NCc3ccccc3)CC(=O)N(Cc3ccccc3Cl)[C@@H]2c2ccc(CO)cc2I)cc1	0.715	-1.06	-0.104	-0.638	-0.848	0.288	0.539	-0.0143 (inactive)	-0.319	-0.0645
CN(C)CCCCNC(=O)[C@H]1C[C@H]2C(=O)N[C@@H](Cc3ccccc3)C(=O)N2[C@H]1c1ccc(O)cc1	-0.289	0.703	-0.0805	0.934	1.37	1.65	1.22	1.85 (inactive)	0.748	0.107
Cc1ccc([C@H]2C(C(=O)O)=C[C@@H](C)N2S(=O)(=O)c2ccc(C)cc2)cc1	0.247	-0.36	-0.0867	-0.337	-0.0054	1.52	0.962	-0.282 (inactive)	-0.882	-0.201
O=C1N(CCS(=O)(=O)c2ccccc2)c2ccccc2C[C@@]12COC(c1ccc(OCCCO)cc1)=N2	-0.178	0.858	0.0887	0.322	1.33	1.11	1.33	1.18 (inactive)	0.971	0.075
